From PubChem
Sampled rows, rich in hits. Any-hit rate of the full collection: about 2.5%.
Cruzain Triton: blocks cruzain activity in presence of Triton detergent; Potency, µM, without a hit: max response, negative = inhibition, usual class: inhibitors; purified cruzain, Z-FR-AMC fluorescence, 0.01% Triton; P25779; 200,000 tested, 0.43% active; AID 1478;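 further: plate controls were neutral wells for no effect and buffer without enzyme for full effect; nearly all actives have a fitted effect of over 40% in size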
Target sequence (P25779 123-467 limits assumed): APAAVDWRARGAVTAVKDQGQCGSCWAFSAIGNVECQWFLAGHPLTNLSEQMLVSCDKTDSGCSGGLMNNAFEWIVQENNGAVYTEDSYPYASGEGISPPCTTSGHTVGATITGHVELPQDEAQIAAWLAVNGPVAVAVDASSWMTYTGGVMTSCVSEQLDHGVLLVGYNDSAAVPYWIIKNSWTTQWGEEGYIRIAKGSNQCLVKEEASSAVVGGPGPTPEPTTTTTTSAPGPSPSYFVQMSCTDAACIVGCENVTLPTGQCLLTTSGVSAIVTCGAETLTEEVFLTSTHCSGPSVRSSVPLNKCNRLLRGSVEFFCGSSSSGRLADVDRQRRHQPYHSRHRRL
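Steps: dispense cruzain (1.5 nM final) in acetate buffer pH 5.5 with DTT and 0.01% Triton X-100; pin-transfer compounds; incubate 15 min RT; add Z-FR-AMC (2 uM final); read fluorescence every 30 s, using the 60 s intensity change.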
Cruzain inh noDet: blocks cruzain activity in detergent-free assay | P25779 | purified cruzain, Z-FR-AMC fluorescence, no detergent | Potency, µM, inactives show max response, negative = inhibition, hits mostly inhibitors | 200,000 tested, 2.3% active;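 further: plate controls were enzyme without inhibitor for no effect and buffer without enzyme for full effect; nearly all actives have a fitted effect of over 40% in size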
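Purified cruzain at 1.5 nM, pre-incubated 15 min with compound at room temperature in 100 mM sodium acetate pH 5.5, 5 mM DTT, 0.00005% Triton X-100. Reaction started with 2 uM Z-FR-AMC; AMC fluorescence increase over 60 s gives rate.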
Starred values were filed as active, the others as inactive; u = inconclusive. The call rests on the fitted dose curve; in most records, active means well fitted curve in the direction sought with a large enough effect; inconclusive means small, poorly fitted or top-dose-only effect, or another doubt; inactive means no such curve, though single readings can be large; an effect the other way counts as inactive or inconclusive. Potency means the concentration at half of the fitted maximal effect.

SMILES	Cruzain Triton	Cruzain inh noDet
Cc1sc2ncn(CC(=O)N3CCN(c4ccccc4)CC3)c(=O)c2c1S(=O)(=O)N1CCN(c2ncccn2)CC1	3%	14%
COc1cc(NC(=O)c2cc(-c3ccco3)on2)c(OC)cc1Cl	5%	10µM*
N#C/C(=C\c1cn(-c2ccccc2)nc1-c1cc2ccccc2o1)c1nc2ccccc2[nH]1	-3%	7.9µM*
Cc1cccc(N(C)S(=O)(=O)c2nnc(NC(=O)C(C)(C)C)s2)c1	1%	-2%
c1ccc2c([C@@H]3CCN(CCN4CCOCC4)C3)c[nH]c2c1	0%	3%
CC1CCCN(c2ccc(C(=O)OCn3nnc4ccccc4c3=O)cc2[N+](=O)[O-])C1 (stereo unspecified)	-3%	u
Cc1ccn2c(Nc3c(C)cccc3C)c(-c3ccc(Cl)s3)nc2c1	-12%	10µM*
COc1ccccc1-c1nc(C#N)c(N2CCN(Cc3ccccc3)CC2)o1	-19%	-2%
O=C(Cn1cnc2sc(-c3ccccc3)cc2c1=O)NCc1ccccc1	1%	16µM*
Cc1nn(C)c2c1c(-c1ccccc1)cc(=O)n2Cc1ccc(F)cc1	-6%	-8%
Cc1ccccc1Cn1cc(S(=O)(=O)CC(=O)Nc2nccs2)c2ccccc21	-7%	16µM*
Cc1ccc(Cl)cc1N1CCN(C(=O)C2CCN(S(=O)(=O)c3c(C)noc3/C=C/c3ccccc3F)CC2)CC1	-2%	6.3µM*
O=C(CCN1CCCCC1)c1ccccc1	-5%	-13%
Oc1c(C(c2ccccc2Cl)N2CCCC2)sc2nc(-c3ccco3)nn12 (stereo unspecified)	-1%	-14%
Cc1cccc(Oc2sc(C(=O)c3ccccc3)c(N)c2C#N)c1C	-6%	u
CCOC(=O)c1cc2c(=O)n3ccccc3nc2n(Cc2ccco2)c1=NC(=O)c1c(F)cccc1Cl	-20%	5%
Cc1ccc(-c2csc(NC(=O)CCNC(=O)c3ccccc3Cl)n2)cc1	-7%	-9%
CCN1CCN(c2oc(/C=C/c3ccccc3OC)nc2C#N)CC1	-25%	32µM*
CCCCn1c(Nc2ccccc2)nc2ccccc21	1%	-5%
Cc1ccc(C)c2c(SC(C)C(=O)NCc3ccco3)nc(-c3ccccc3)nc12 (stereo unspecified)	-8%	4µM*
COc1ccc(-c2noc(CNC(=O)COc3cccc(C)c3C)n2)cc1	-10%	9%
CCOC(=O)c1ccc(NC(=O)CN2c3ccccc3S(=O)(=O)c3ccccc32)cc1	-1%	28%
Cc1ccc(C2CC(c3cccs3)=NN2C(=O)c2ccc(Br)o2)cc1 (stereo unspecified)	-9%	7.9µM*
Cc1ccc(Cl)cc1N1CCN(C(=O)c2ccc3c(c2)N(Cc2ccccc2)CCS3)CC1	-1%	u
O=[N+]([O-])c1ccc(N/N=C/c2ccc[nH]2)cc1	-24%	25µM*
SMILES	Cruzain Triton	Cruzain inh noDet
Cc1ccc2c(c1)N(C(=O)C1CCN(S(=O)(=O)c3c(C)noc3/C=C/c3ccccc3F)CC1)CCO2	-5%	13µM*
Cc1ccc(/C=N/Nc2nc3ccccc3[nH]2)s1	-17%	-24%
COc1cc(/C=C/c2nc(C#N)c(N3CCCCC3)o2)cc(OC)c1OC	-9%	22%
O=S(=O)(c1ccccc1)N1CCC[C@@]2(CCN(c3cccc(-c4ccccc4)c3)C2)C1	1%	4µM*
COc1ccc(Cl)cc1NC(=O)[C@H]1O[C@@H]2OC(C)(C)O[C@@H]2[C@H]2OC(C)(C)O[C@H]21	-6%	u
Cc1ccc(Cn2c(CNC(=O)c3ccc(Cl)c([N+](=O)[O-])c3)nc3cccnc32)cc1	-10%	-17%
CC(C)C(=O)Nc1ccc(N2CCCC2)cc1	-6%	-8%
Cc1ccc(SCc2nc(-c3ccc(C(=O)Nc4cc(C)ccc4C)cc3)oc2C)cc1	5%	7%
O=C(NCCCN1CCc2ccccc2C1)C1CCN(c2nnc(-n3cccc3)s2)CC1	25µM*	-24%
Cc1ccccc1-c1ccc(C(=O)NCc2ccccc2)o1	-2%	8%
COc1cccc(CNC(=O)c2oc3c(c2C)-c2nn(Cc4cccc(Cl)c4)cc2CC3)c1OC	-4%	-10%
CCCC(=O)OC(C(=O)Nc1cc(C(F)(F)F)ccc1Cl)c1ccccc1 (stereo unspecified)	-5%	19%
Cc1ccccc1OCc1nc(-c2ccc(NC(=O)c3ccc4c(c3)OCO4)cc2)no1	3%	13µM*
COc1cccc2c1ncc1c(-c3ccc(C)cc3)nn(-c3ccc(F)cc3)c12	-1%	-5%
COc1ccccc1NC(=O)c1sc2ncn(Cc3cccc4ccccc34)c(=O)c2c1C	13%	7.9µM*
O=Cc1cn(Cc2ccc([N+](=O)[O-])cc2)c2ccccc12	-7%	u
